For test [1], the target named is Calcium and integrin-binding protein 1 (Homo sapiens) (UniProt Q99828). The experiment in a line: Primary qHTS for Identification of Calcium Integrin Binding Protein 1 (CIB1) Competitor (AID 1508620).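 Also: GST tagged CIB1 binding a fluorescein labelled alphaIIb integrin peptide tracer; top concentration of the series differs between compounds.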 The procedure, abridged:
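Fluorescence polarization competition: GST-tagged CIB1 (1 uM final) preincubated with compound 15 min at room temperature, then FITC-labelled alphaIIb peptide (100 nM final) added. After 15 min at room temperature, polarization read at Ex 480/Em 540.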

A short description of test [2]: Primary qHTS for inhibitors of nuclear receptor binding SET domain protein 2 (NSD2) in an isogenic RCH-ACV NSD2 p.E1099K mutant (9B) (AID 1645876; also: nearly all actives have a fitted effect of over 70% in size). (In general: In qHTS, concentration-response curves come from the screen itself.)
Test [3] in a line: Primary qHTS for inhibitors of nuclear receptor binding SET domain protein 2 (NSD2) in an RCH-ACV wild type WT cells (2C) (AID 1645877). Also: nearly all actives have a fitted effect of over 70% in size. Also: potency is read from the fitted curve at half-maximal effect.

Records with an inconclusive call do not appear. Values without a mark were called inactive. Calls of active or inactive are those of the source. Calls follow the shape of the dose curve; as a rule, active = well fitted curve in the direction sought with a large enough effect; inconclusive = small, poorly fitted or top-dose-only effect, or another doubt; inactive = no such curve, though single readings can be large; an effect the other way counts as inactive or inconclusive.

Calcium and integrin-binding protein 1 (Homo sapiens), sequence (Q99828 whole entry, looked up): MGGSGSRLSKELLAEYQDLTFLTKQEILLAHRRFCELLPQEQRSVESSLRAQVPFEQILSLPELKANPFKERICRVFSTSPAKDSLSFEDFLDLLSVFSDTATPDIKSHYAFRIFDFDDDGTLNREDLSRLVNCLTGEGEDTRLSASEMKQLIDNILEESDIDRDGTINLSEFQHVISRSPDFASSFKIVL

For `C/C(=C/CO)CC[C@H]1[C@]2(C)C[C@H](O)CC(C)(C)[C@H]2CC[C@]1(C)O`, the Potency result in test [1], in test [2] and in test [3] was “inactive” throughout.
Take `CC12CC34CC(O)C5C(CO)(CO)CC(=O)CC5(C)C3CC1C2C4` (stereo not drawn): the Potency result in test [1], in test [2] and in test [3] was “inactive” throughout.
Consider `COc1cc(O)c2c(c1)C1(OC2=O)C(C)=CC(=O)C1O` (stereo not drawn), for which the Potency result in test [1], in test [2] and in test [3] was “inactive” in each case.
With `C/C=C/C=C/C=C/C(=O)O[C@@H]1[C@@H](OC)C2=C(C(=O)N(C(CCC(=O)O)C(=O)O)C2)[C@@]2(C)CCCC(C)(C)[C@H]12` (stereo partly drawn), the Potency result in test [1], in test [2] and in test [3] was “inactive” throughout.
Consider `C[C@@H]1C(=O)O[C@H]2[C@H]1CC[C@@]1(C)C(=O)C=C[C@@](C)(O)[C@H]21`, for which the Potency result in test [1], in test [2] and in test [3] was “inactive” in each case.
For the compound `C=C(C(=O)O)C1CC(OC(=O)CC(C)CC)C2(C)CCCC(=C)C2C1` (stereo not drawn), the Potency result in test [1], in test [2] and in test [3] was “inactive” throughout.
On to `COC(=O)C1=COC(OC2OC(CO)C(O)C(O)C2O)C2C(C)CC(=O)C12O` (stereo not drawn), for which the Potency entry in test [1], in test [2] and in test [3] was “inactive” throughout.
For `CSCC1OC(n2cnc3c(=O)[nH]cnc32)C(O)C1O` (stereo not drawn), the Potency entry in test [1], in test [2] and in test [3] was “inactive” in each case.
Take `C=C1C(OC(C)=O)CCC2(C)CCC(C(C)(C)O)CC12` (stereo not drawn): the Potency entry in test [1], in test [2] and in test [3] was “inactive” in each case.
On to `CCOC(=O)C(CCc1ccccc1)NC(C)C(=O)N1Cc2ccccc2CC1C(=O)O` (stereo not drawn), for which the Potency entry in test [1], in test [2] and in test [3] was “inactive” in each case.
With `CC1=CC(=O)CC(C)(C)C1/C=C/C(C)OC1OC(COC2OCC(O)C(O)C2O)C(O)C(O)C1O` (stereo not drawn), the Potency result in test [1], in test [2] and in test [3] was “inactive” each time.
Turning to `COc1ccc(C2C(C(=O)O)C(C(=O)O)C2c2ccc(OC)cc2O[C@@H]2O[C@H](CO)[C@@H](O)[C@H](O)[C@H]2O)c(O[C@@H]2O[C@H](CO)[C@@H](O)[C@H](O)[C@H]2O)c1` (stereo partly drawn), the Potency entry in test [1], in test [2] and in test [3] was “inactive” throughout.
With `CC1(C)O[C@H]2CC(=O)OC[C@@]23C1=C(O)C(=O)[C@]1(C)C3CC[C@@]2(C)[C@H](c3ccoc3)OC(=O)[C@H]3O[C@]321` (stereo partly drawn), the Potency result in test [1], in test [2] and in test [3] was “inactive” throughout.
Regarding `CC1(C)OC(=O)C=C[C@@]2(C)C1CC(=O)[C@]1(C)C2CC[C@@]2(C)[C@H](c3ccoc3)OC(=O)[C@H]3O[C@]321` (stereo partly drawn), the Potency result in test [1], in test [2] and in test [3] was “inactive” in each case.
Take `C/C=C/C=C/C=C/C(=O)N(C)C(C(=O)NC(C)C(=O)N1CCCC1C(N)=O)C(C)C` (stereo not drawn): the Potency result in test [1], in test [2] and in test [3] was “inactive” throughout.
As to `C=C1CC23CC1CCC2C12OC(=O)C(C)(C(O)C(O)C1O)C2C3C(=O)O` (stereo not drawn), the Potency entry in test [1], in test [2] and in test [3] was “inactive” each time.
Take `C[C@@]1(C(=O)O)CCC[C@@]2(C)C3=CC[C@H]4C[C@@]3(CC[C@H]12)CC4(O)CO` (stereo partly drawn): the Potency result in test [1], in test [2] and in test [3] was “inactive” in each case.
As for `CC1(C)C2CC[C@@]34CC(CC[C@H]3[C@]2(C)CC[C@@H]1O[C@@H]1O[C@H](CO)[C@@H](O)[C@H](O)[C@H]1O)[C@](C)(O)C4` (stereo partly drawn), the Potency result in test [1], in test [2] and in test [3] was “inactive” each time.
`CC(O)/C=C/C1(O)C(C)C(O)C(O[C@@H]2O[C@H](CO)[C@@H](O)[C@H](O)[C@H]2O)CC1(C)C` (stereo partly drawn): the Potency result in test [1], in test [2] and in test [3] was “inactive” each time.
In the case of `C=C1CC2C(C)(CCC(=O)O)C(C(C)(C)O)CCC2(C)C2(C(=O)OC)C(=O)C(C)(O)C(=O)C12C` (stereo not drawn), the Potency result in test [1], in test [2] and in test [3] was “inactive” throughout.
On to `OC[C@H]1O[C@@H](OCCc2ccccc2)[C@H](O)[C@@H](O)[C@@H]1O`, for which the Potency result in test [1], in test [2] and in test [3] was “inactive” in each case.
Regarding `CC1=C2C[C@@]3(C)C(CCC[C@@H]3C)C(O)C2(O)OC1=O` (stereo partly drawn), the Potency result in test [1] and in test [2] was “inactive” in each case. In addition, in test [3], the Potency was 23 µM (active).
On to `C=CC(C)(O)CC/C=C(\C)C1CC=C(C)C(=O)O1` (stereo not drawn), for which the Potency result in test [1], in test [2] and in test [3] was “inactive” throughout.
Consider `O=C(OCC1OC(Oc2ccc(O)cc2COC(=O)C2(O)C(O)CCC(=O)C2OC(=O)C2C=CCC2)C(OC(=O)C2C=CCC2)C(O)C1O)C1C=CCC1` (stereo not drawn), for which the Potency entry in test [1], in test [2] and in test [3] was “inactive” each time.
In the case of `O=C(C[C@@H]1C(C(=O)O)=CO[C@@H](O[C@@H]2O[C@H](CO)[C@@H](O)[C@H](O)[C@H]2O)/C1=C\CO)OCCc1ccc(O)cc1`, the Potency entry in test [1], in test [2] and in test [3] was “inactive” throughout.
Turning to `CC/C=C/C(O)C(O)C1=C(C)C(=O)C2(O1)C(=O)NC(OC)(C(=O)c1ccccc1)C2O` (stereo not drawn), the Potency result in test [1], in test [2] and in test [3] was “inactive” each time.

The values are drawn from PubChem BioAssay (NCATS).
